Screening data: PubChem BioAssay, National Center for Advancing Translational Sciences (NCATS)
HepG2 tox: HepG2 cytotoxicity, counter-screen for TGF-b inhibitors. 410,000 tested, 0.76% active. Potency, µM (doses to about 46.1 µM), for the others: top-dose activity change, negative = cytotoxicity, actives largely listed as cytotoxic. HepG2 CAGA-GFP viability, ATP luminescence, 18 h
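CellTiter-Glo luminescence gave cytotoxicity after 18 hours at 37 degrees C. The cells were HepG2 CAGA-GFP in 1% FBS DMEM, stimulated with 500 pg/mL TGF-beta after compound addition. %Activity was normalised to no-cell wells (complete cell-killing) and DMSO (no toxicity), and curves were fitted and classified.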
TGFb SMAD3 inh: inhibitors of TGF-b signaling; HepG2 CAGA-GFP TGF-b/SMAD3 reporter, GFP fluorescence, 18 h; TGF-beta stimulated, 500 pg/mL final; Potency, µM (series often up to 46.1 µM), for the others: at the top dose activity, negative = inhibition, most hits filed as inhibitors; 410,000 tested, 1.2% active; AID 588855; further: on the % scale 0 is the no-effect control and ±100 the full control effect; nearly all actives have a fitted effect of over 65% in size
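Smad-responsive CAGA-GFP expression was quantified in HEPG2 cells exposed to compounds and 500 pg/mL final TGF-beta for 18 h at 37 degrees C; unstimulated wells defined full inhibition.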
ATXN2 expr inh: reduces ATXN2 reporter expression in HEK-293 cells. HEK-293 ATXN2-luciferase reporter, luminescence, 24 h. 360,000 tested, 0.72% active. Potency, µM (series often up to 57 µM), without a hit: at the highest dose activity change, negative = inhibition, actives largely listed as inhibitors; further: on the % scale 0 is the no-effect control and ±100 the full control effect; nearly all actives have a fitted effect of over 55% in size
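ATXN2-luciferase reporter cells (luciferase flanked by upstream and downstream ATXN2 gene portions) were treated 24 h at 37 °C with compounds at up to 57 uM. SteadyGlo luminescence gave expression; GF-AFC fluorescence gave viability.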
Gal4-VP16 FLuc: inhibits Gal4-VP16 luciferase reporter, ROR gamma counter-screen. Drosophila S2 Gal4-VP16 UAS-luciferase, luminescence, 20 h. Potency, µM (series often up to 53.6 µM), for inactives: at the top dose activity, negative = inhibition, usual class: inhibitors. 310,000 tested, 3.5% active. AID 2546;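 further: Gal4-VP16 expression switched on by copper sulfate through the metallothionein promoter; on the % scale 0 is the no-effect control and ±100 the full control effect; nearly all actives have a fitted effect of over 50% in size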
ATXN viability: viability counter-screen for ATXN expression inhibitors; S2 cells (HEK-293 line with an ATXN2-luciferase reporter) viability, CellTiter-Fluor protease fluorescence, 24 h; Potency, µM (doses to about 56.7 µM), usual class: cytotoxic; 400,000 tested, 0.49% active; AID 651635; further: nearly all actives have a fitted effect of over 40% in size
RORgamma inh: inhibitors of mouse ROR gamma transcriptional activity | 310,000 tested, 5.4% active | Potency, µM (top dose mostly 53.6 µM), inactives show at the top dose activity change, negative = inhibition, most hits filed as inhibitors | Drosophila S2 Gal4-RORgamma UAS-luciferase reporter, 20 h | P51450; further: on the % scale 0 is the no-effect control and ±100 the full control effect; nearly all actives have a fitted effect of over 60% in size
Target sequence (P51450 whole entry, looked up, the tested form may be a part): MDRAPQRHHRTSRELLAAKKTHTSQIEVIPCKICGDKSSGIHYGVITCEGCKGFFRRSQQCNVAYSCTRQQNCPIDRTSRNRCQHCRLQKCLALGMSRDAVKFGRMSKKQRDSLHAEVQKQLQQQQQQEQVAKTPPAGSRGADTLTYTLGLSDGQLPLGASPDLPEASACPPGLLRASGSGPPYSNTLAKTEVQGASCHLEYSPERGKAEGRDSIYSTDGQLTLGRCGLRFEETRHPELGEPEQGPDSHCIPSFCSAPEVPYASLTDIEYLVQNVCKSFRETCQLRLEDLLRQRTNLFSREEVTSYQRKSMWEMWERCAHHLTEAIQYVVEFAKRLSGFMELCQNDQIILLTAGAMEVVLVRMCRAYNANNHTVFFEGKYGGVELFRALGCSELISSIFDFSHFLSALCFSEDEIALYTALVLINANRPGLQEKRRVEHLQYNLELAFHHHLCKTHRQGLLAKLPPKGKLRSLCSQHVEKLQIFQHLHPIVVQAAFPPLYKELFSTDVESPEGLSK
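Stably transfected Drosophila Schneider cells are the test system, with ROR gamma fused to Gal4 and luciferase under UAS control; luminescence is read after 20 hr of 700 uM copper sulfate induction at ambient temperature.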
The depositor's hits bear a star; i = inactive; ? = inconclusive; . = not tested or not shown; ! = not active in a repeat; [ ] = remark or other dose. An excerpt weighted towards active compounds, which were near 6.1% of everything screened. The call rests on the fitted dose curve; in most records, active means well fitted curve in the direction sought with a large enough effect; inconclusive means small, poorly fitted or top-dose-only effect, or another doubt; inactive means no such curve, though single readings can be large; an effect the other way counts as inactive or inconclusive. Potency means the concentration at half of the fitted maximal effect.

SMILES	HepG2 tox	TGFb SMAD3 inh	ATXN2 expr inh	Gal4-VP16 FLuc	ATXN viability	RORgamma inh
Cc1cccn2c(=O)cc(COc3ccc(NC(=O)c4cccc(F)c4)cc3)nc12	-5%	32%	.	.	.	.
COCCCn1c(O)c(/C=C2\N=C(C#N)C(=Nc3ccc(C)cc3)O2)sc1=S	-50%	?	?	?	35µM*	?
CC(=O)Nc1ccc(NC(=O)CCc2nc3sc4c(c3c(=O)[nH]2)CCCC4)cc1	3%	1%	3%	.	i	.
Cc1cc(C)c(C)c(OC(=O)c2sc(Cl)nc2C)c1	1%	0%	20µM*	-1%	22µM*	28%
O=C(CCS(=O)(=O)c1ccc(Br)s1)Nc1c(F)cccc1F	-6%	2%	8%	.	i	.
CCc1ccc(C(=O)c2cn(CC(=O)Nc3cccc(OC)c3)c3cc4c(cc3c2=O)OCO4)cc1	-1%	-10%	-1%	.	i	.
CC1(C(=O)Nc2nnc(SCc3ccccc3)s2)Cc2ccccc2C(=O)O1 (stereo not given)	-3%	3%	-5%	-11%	i	10µM*
CCC(C)c1ccc(NC(=S)Nc2ccc(OC)cc2)cc1 (stereo not given)	-20%	?	10%	5.6µM*	i	7.1µM*
Nc1cc(N)nc(SCCOc2ccccc2)n1	12%	1%	43%	2%	i	?
N#CC1C(=O)NC(c2ccccc2)=CC1c1ccccc1 (stereo not given)	7%	-2%	-8%	.	i	.
CCCCc1c(-c2ccccc2OC)ncn1CCc1cccc(Cl)c1	.	.	0%	.	.	.
COc1ccc(O)c(CNn2c(-c3ccc(Br)cc3)nc3ccccc3c2=O)c1	-6%	?	-32%	-6%	i	-2%
COc1ccc(CC(N)c2csc(NC(=O)Nc3cccc(C(F)(F)F)c3)n2)cc1 (stereo not given)	-114%	?	?	.	?	.
O=C(CCCN1C(=O)/C(=C\c2cccs2)SC1=S)Nc1cc([N+](=O)[O-])ccc1O	-3%	5%	-7%	20µM*	i	?
Fc1ccc(NC(=S)N2CCc3ccccc32)cc1	-54%	-8%	.	?	?	11µM*
COC(=O)[C@H](C)NS(=O)(=O)C1CC1	-1%	-7%	.	.	.	.
Cc1cccc(/C=C/c2cccs2)n1	-25%	?	.	.	.	.
Cc1ccccc1C(=O)NC(=S)NCC1CCCO1 (stereo not given)	10%	-4%	2%	?	i	14µM*
CCOc1ccc2nc(NC(=O)c3ccco3)sc2c1	-52%	-6%	-29%	?	i	?
C/C(=N\NC(=S)NCc1ccccc1)c1cccs1	0%	-6%	42%	2µM*	i	0.45µM*
CC(c1ccc(F)cc1)n1c(-c2cccs2)n[nH]c1=S (stereo not given)	25%	?	-18%	10µM*	i	2.8µM*
O=C1N/C(=N\c2ccccn2)SC1Cc1ccccc1Cl (stereo not given)	-5%	-12%	.	1µM*	i	0.71µM*
CC(C)(C)c1ccc(/C=C/C(=O)Nc2cccnc2)cc1	-6%	2%	101%	-10%	i	8%
C(=C\c1ccccc1)/C=N/Nc1nc(N2CCCCC2)nc(N2CCCCC2)n1	1%	?	?	-1%	?	0.79µM*
Cc1cc(C)c2cc(C#N)c(SCC(=O)NCc3ccco3)nc2c1	-14%	-11%	-17%	?	i	13µM*
SMILES	HepG2 tox	TGFb SMAD3 inh	ATXN2 expr inh	Gal4-VP16 FLuc	ATXN viability	RORgamma inh
Oc1cc(O)c(/C=C/c2ccnc3ccccc23)c(O)c1	4%	-1%	.	.	.	.
Cc1ccc(C)c2sc(NC(=O)C3CC3)nc12	-32%	-16%	-22%	4%	?	-27%
Cc1ccc(C(=O)Nc2ncc(Cc3ccc(SC(F)F)cc3)s2)cc1	1%	?	-7%	?	?	13µM*
O=C(O)c1cc(-c2cccc3ccccc23)nc2ccccc12	-4%	-3%	-4%	2%	?	18%
Cc1cc(-c2c(C)[nH]n(-c3ccc(Cl)cc3)c2=O)n[nH]1	-43%	-25%	-1%	0.63µM*	i	0.11µM*
Cc1cccc(CS(=O)(=O)c2ncc(Cl)c(C(=O)NCc3ccccc3)n2)c1	3.5µM*!	3.2µM*	.	3.2µM*	.	5.6µM*
O=C(COc1ccc(Cl)cc1Cl)Nc1ccc(C(=O)OC2CCCCC2)cc1	19%	-3%	12%	.	i	.
COc1cccc(/C=N/Nc2nccnc2Cl)c1O	11µM*	-29%	5.6µM*	7.1µM*	?	3.2µM*
COc1ccccc1C=CC(=O)C=Cc1ccccc1OC	-94%	10µM*	17µM*	.	.	.
CN1CCN(c2ccc(S(=O)(=O)N3CCCCC3)cc2NC(=O)c2ccc3ccccc3c2)CC1	-54%	35µM*	-3%	8.9µM*	i	11µM*
Cc1cc(C)c2nc(NNC(=O)c3cc(=O)c4ccccc4o3)sc2c1	-56%	?	8%	?	i	5µM*
